Calls of active or inactive are those of the source. The calls were made as follows: active = hit-call score of the fitted dose curve at least 0.9, where 1 is the maximum; inactive = score below 0.9.
assay: UKN2_HCS_IMR90_neural_migration: University of Konstanz (UKN) Leist Lab Neural Crest Cell Migration Assay in human induced IMR90 Pluripotent Stem Cells (UKN2) (AID 2284204); details: actives raise or lower the signal
How it was run: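 Using a 96-well stopper format with PLO/laminin/fibronectin coating, neural crest cells from iPSC migrate in cytokine-supplemented N2-S medium; after 24 h, chemicals are applied for a further 24 h, then cells are imaged after dye staining.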

Row | Compound | outcome
1 | O=S(=O)(O)C(F)(F)C(F)(F)C(F)(F)C(F)(F)C(F)(F)C(F)(F)F | inactive
2 | CO/C=C(/C(=O)OC)c1ccccc1COc1cccc(C(F)(F)F)n1 | inactive
3 | O=S(=O)(O)C(F)(F)C(F)(F)C(F)(F)C(F)(F)F | inactive
4 | CCOP(=S)(OCC)SCSC(C)(C)C | inactive

assay: IUF_NPC1b_proliferation_BrdU_72hr: Leibniz Research Institute for Environmental Medicine (IUF) 72-hour Neural Progenitor Cell Bromodeoxyuridine (BrdU) Proliferation Assay (NPC1b) (AID 2284207); details: not given
How it was run: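 Neural progenitor spheres of human fetal origin are treated for three days; BrdU added for the last 16 h is quantified by luminescence ELISA, with DMSO as baseline and EGF/FGF omission as positive control.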

Row | Compound | outcome
5 | C=CC(N)=O | inactive
6 | O=S(=O)(O)C(F)(F)C(F)(F)C(F)(F)C(F)(F)C(F)(F)C(F)(F)F | inactive
7 | CO/C=C(/C(=O)OC)c1ccccc1COc1cccc(C(F)(F)F)n1 | inactive
8 | O=S(=O)(O)C(F)(F)C(F)(F)C(F)(F)C(F)(F)F | inactive
9 | CCOP(=S)(OCC)SCSC(C)(C)C | inactive

assay: IUF_NPC1a_proliferation_area_72hr: Leibniz Research Institute for Environmental Medicine (IUF) 72-hour Neural Progenitor Cell Proliferation Area Assay (NPC1a) (AID 2284208); details: not given
How it was run: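 hNPC spheres (human fetal cortex, GW 16-19), one per poly-Hema U-bottom well; EGF+FGF medium; dosed day 0, no re-dosing; 72 h, 37C, 5% CO2; phase-contrast sphere area; DMSO = baseline; minus-GF = positive ctrl.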

Row | Compound | outcome | AC50
10 | C=CC(N)=O | inactive | –
11 | O=S(=O)(O)C(F)(F)C(F)(F)C(F)(F)C(F)(F)C(F)(F)C(F)(F)F | inactive | –
12 | CO/C=C(/C(=O)OC)c1ccccc1COc1cccc(C(F)(F)F)n1 | – | 12.6 µM (active)
13 | O=S(=O)(O)C(F)(F)C(F)(F)C(F)(F)C(F)(F)F | inactive | –
14 | CCOP(=S)(OCC)SCSC(C)(C)C | inactive | –
